This is a sample that favours compounds with a hit; in the whole collection about 2.9% have one here.
PLC-beta3 inh = inhibitors of human phospholipase C beta3. Q01970. Purified PLC-beta3, fluorogenic substrate, fluorescence. inhibition, % at 12.2 µM. 370,000 compounds, 0.18% hits; in the data active = inhibition above about 11%;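 note: 0% = median of compound wells on plate and 100% = full blocker control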
ADAM17 inh = inhibits human ADAM17; P78536; recombinant ADAM17, EDANS/DABCYL FRET peptide cleavage; inhibition, % at 6.95 µM; 370,000 compounds, 0.83% hits; AID 720648;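 active = inhibition above the mean of compounds lying between control limits plus 3 SD, set per campaign, cut at about 8.5% in these data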;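 note: 0% = DMSO-only wells as the low control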
PLCg1 inh = blocks human PLC-gamma1 enzyme activity; AID 720700; purified PLC-gamma1, fluorogenic substrate, fluorescence; 370,000 compounds, 0.84% hits; inhibition, % at 12.2 µM; in the data active = inhibition above about 9.5%
Target sequence (P19174 whole entry, looked up): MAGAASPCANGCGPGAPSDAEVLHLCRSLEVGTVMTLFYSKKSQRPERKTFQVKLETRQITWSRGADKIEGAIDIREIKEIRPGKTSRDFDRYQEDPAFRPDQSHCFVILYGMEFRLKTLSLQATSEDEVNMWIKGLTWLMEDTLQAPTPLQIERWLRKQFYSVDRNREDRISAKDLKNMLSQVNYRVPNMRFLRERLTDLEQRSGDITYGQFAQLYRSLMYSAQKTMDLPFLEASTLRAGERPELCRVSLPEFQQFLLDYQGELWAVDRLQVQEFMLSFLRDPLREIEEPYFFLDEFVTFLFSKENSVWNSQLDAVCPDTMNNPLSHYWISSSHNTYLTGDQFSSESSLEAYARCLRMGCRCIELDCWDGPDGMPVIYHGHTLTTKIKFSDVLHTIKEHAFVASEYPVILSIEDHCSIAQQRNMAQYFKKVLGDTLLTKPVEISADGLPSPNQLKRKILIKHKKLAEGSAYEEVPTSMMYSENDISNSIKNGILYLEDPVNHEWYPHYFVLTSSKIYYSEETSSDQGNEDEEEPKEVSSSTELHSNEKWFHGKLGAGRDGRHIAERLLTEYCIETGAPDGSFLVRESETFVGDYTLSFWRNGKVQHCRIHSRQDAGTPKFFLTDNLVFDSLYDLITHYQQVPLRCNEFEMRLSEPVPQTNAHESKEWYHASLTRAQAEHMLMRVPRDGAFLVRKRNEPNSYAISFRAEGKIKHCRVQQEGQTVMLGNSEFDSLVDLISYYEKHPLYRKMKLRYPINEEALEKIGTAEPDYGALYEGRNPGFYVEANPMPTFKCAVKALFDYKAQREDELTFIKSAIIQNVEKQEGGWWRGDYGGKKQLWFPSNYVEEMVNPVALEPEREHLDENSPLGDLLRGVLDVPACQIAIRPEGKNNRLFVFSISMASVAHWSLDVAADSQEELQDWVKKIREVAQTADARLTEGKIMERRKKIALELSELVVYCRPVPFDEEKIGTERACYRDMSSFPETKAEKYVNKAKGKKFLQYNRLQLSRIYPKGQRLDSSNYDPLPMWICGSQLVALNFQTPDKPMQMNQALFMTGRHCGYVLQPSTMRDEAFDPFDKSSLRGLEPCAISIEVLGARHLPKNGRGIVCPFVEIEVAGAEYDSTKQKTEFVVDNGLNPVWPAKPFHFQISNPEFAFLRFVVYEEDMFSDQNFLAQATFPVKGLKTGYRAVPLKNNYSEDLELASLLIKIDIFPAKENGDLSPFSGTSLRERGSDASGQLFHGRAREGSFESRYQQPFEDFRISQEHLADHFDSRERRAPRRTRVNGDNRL
ADAM10 inh = inhibitors of human ADAM10; O14672; recombinant ADAM10, EDANS/DABCYL FRET peptide cleavage, 3 h; inhibition, % at 7 µM; 370,000 compounds, 0.62% hits;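 active = inhibition above a per-campaign cutoff equal to the mean of compounds falling between control-based bounds plus 3 SD, cut at about 20% in these data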;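 note: 0% = DMSO wells while the 100% control is not disclosed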
proKLK7 act = activates the human kallikrein-7 zymogen; activation, % at 7 µM; P49862; purified proKLK7, EDANS-DABCYL substrate fluorescence; 100% is mature enzyme control, 0% vehicle; 370,000 compounds, 0.9% hits; AID 652039;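 active = activation above the mean of all tested compounds plus 3 SD, computed per campaign excluding outliers beyond control limits, cut at about 13% in these data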
KLK7 act conf = confirmation of human kallikrein-7 zymogen activators. purified proKLK7, EDANS-DABCYL substrate fluorescence; scaled: vehicle 0, mature enzyme 100. activation, % at 7 µM. shares compounds with proKLK7 act. 3,200 compounds, 68% hits;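 active = activation, as change over the incubation, above the mean of all tested compounds plus 3 SD, cut at about 13% in these data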
EDANS interfere = fluorescence interference counter-screen for KLK7 activators; shares compounds with proKLK7 act; EDANS-DABCYL substrate fluorescence interference, no enzyme, 4 h; solvent 0%, active enzyme control 100%; activation, % at 7 µM; 3,200 compounds, 80% hits; AID 686952;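 active = activation above the all-compound mean plus 3 SD, ignoring values outside control-based bounds, cut at about 4.8% in these data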;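 note: value is the 4 h activation minus the activation read at time zero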
K7 EDANS ctr = EDANS fluorescence interference in dose response, no enzyme | shares compounds with proKLK7 act | EDANS-DABCYL peptide fluorescence interference | EC50, µM | 250 compounds, 20% hits | AID 720493;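 active = compounds that raise the fluorescence signal in this interference counterscreen, with EC50 at or below 10 µM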;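 note: intact quenched peptide substrate alone read at 355 nm excitation and 520 nm emission; signal is fluorescence gain from T0 to T4 after four hours at room temperature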
Active calls of the source: *; i = inactive; / = no result given.

SMILES	PLC-beta3 inh	ADAM17 inh	PLCg1 inh	ADAM10 inh	proKLK7 act	KLK7 act conf	EDANS interfere	others
Cn1c(=O)c2cc(NC(=O)CCc3cccnc3)ccc2n1Cc1ccc(F)cc1	-286.7	-401.4	-241.8	i	12.9*	7.1	14.0*
COc1ccc2c3c([nH]c2c1)[C@H]1C[C@H]2[C@H](C[C@@H](O)[C@H](OC)[C@H]2C(=O)O)CN1CC3	i	-275.2	i	i	40.0*	7.9	10.7*
COc1ccc(Oc2cccc3c2S(=O)(=O)N(C2CC2)C[C@@H](COCc2ccccc2)O3)cc1	-2.7	2.4	-4.2	3.1	0.2	/	/
CCCCCC(=O)NC1CCCCN(Cc2cccc(Cl)c2)C1=O (stereo not drawn)	3.0	3.5	4.0	3.1	0.1	/	/
CC[C@@H](CCC(=O)N(c1ccccc1)c1ccccc1)c1ccc(C)cc1	0.9	4.7	-0.3	2.3	0.0	/	/
N=c1c(C(=O)NCC2CCCO2)cc2c(=O)n3ccccc3nc2n1Cc1ccc(Cl)cc1 (stereo not drawn)	i	i	-382.4	i	-5.3	/	/
CCOC(=O)c1ccc(N2C(=O)c3n[nH]c(C)c3C2c2ccc(OC)cc2)cc1 (stereo not drawn)	1.9	-1.5	0.8	7.3	0.3	/	/
COc1cc2c(cc1OC)CN(CC(=O)Nc1ccc(S(=O)(=O)N(C)C)cc1)CC2	-31.8	-6.7	-24.9	-15.1	2.0	/	/
O=C(OCc1cn(Cc2cccc(F)c2)nn1)N1CCCCC1	1.1	-7.7	-1.4	-0.9	0.0	/	/
COc1ccc2cc(CN(CCCN3CCOCC3)Cc3nnnn3C3CCCC3)c(=O)[nH]c2c1	-332.6	-136.5	-276.3	-409.4	16.5*	0.5	0.7
CNc1cncc(-c2ccc(O)cc2)n1	-299.9	i	-247.4	i	41.0*	18.9*	18.6*
COc1cc2c(cc1OC)CN(CC(O)c1ccccc1)CC2 (stereo not drawn)	i	-308.3	i	i	96.2*	56.4*	74.2*
CC(C)c1ccc(NC2CCCN(C(=O)CN3CCCCC3=O)C2)cc1 (stereo not drawn)	-19.4	-33.4	-10.7	-123.2	-7.8	/	/
O=P(Cc1cccc[n+]1[O-])(c1ccccc1)c1ccccc1	3.3	-2.5	0.9	-10.1	-0.1	/	/
COC(=O)[C@]12C[C@H](CC(=O)NCCC(C)C)C(=O)N(CCC3=CCCCC3)C1=C[C@H](C(C)(C)C)O[C@@H]2C	7.7	8.1	8.1	8.2	0.3	/	/
COc1ccc(C(=O)CC2OC(=O)c3c2ccc(OC)c3OC)cc1 (stereo not drawn)	-211.4	-7.7	-152.8	-24.5	54.7*	59.1*	78.9*
Cc1cc(NS(=O)(=O)C2CCN(C(=O)Cc3ccc(Cl)c(Cl)c3)CC2)no1	1.5	0.3	-0.1	0.3	0.4	/	/
c1ccc(C[n+]2cccc3c4ccccc4ccc32)cc1	-265.0	-308.2	-208.2	i	15.7*	22.2*	27.6*
CCCCC1C2C(=O)N(c3ccc(C)cc3)C(=O)C2ON1c1ccccc1 (stereo not drawn)	-8.2	-3.9	-3.1	0.5	15.2*	36.0*	34.0*
Cc1cccn2c(=O)c(C=O)c(Cl)nc12	-23.6	-12.3	-11.4	-27.9	92.3*	15.7*	19.4*
CCc1cc2c(COC(=O)c3c(C)noc3C)cc(=O)oc2cc1O	i	-84.4	-360.2	-264.6	1.3	/	/
COc1cc2c(cc1OC)CN(C1CCCN(Cc3cccc(C(C)=O)c3)C1)CC2 (stereo not drawn)	-249.8	-41.5	-140.3	-115.5	22.9*	9.7	11.5*
COc1cccc(-c2cc(=O)c3cc(NC(C)=O)ccc3[nH]2)c1	i	-373.4	-473.2	i	25.3*	32.5*	32.0*
CNc1cncc(-c2ccc(OCCCN(C)C)nc2)n1	i	i	i	i	51.4*	59.4*	71.5*
C=CC[C@@H](CC(=O)N[C@H](CO)Cc1ccccc1)C(=O)N[C@H](COC(=O)[C@@H](CC=C)CC(=O)OC(C)(C)C)Cc1c[nH]c2ccccc12	2.2	7.2	4.4	12.2	-0.3	/	/
SMILES	PLC-beta3 inh	ADAM17 inh	PLCg1 inh	ADAM10 inh	proKLK7 act	KLK7 act conf	EDANS interfere	others
CCOC(=O)C1=C(CSc2nc(-c3ccncc3)ccc2C#N)OC(N)=C(C#N)C1c1cccnc1 (stereo not drawn)	i	-39.1	-482.3	-133.8	51.3*	66.4*	71.7*
COC(=O)[C@]12C[C@H](CC(=O)N3CCN(C(=O)C4CC4)CC3)C(=O)N(Cc3cccc4ccccc34)C1=C[C@H](C(C)(C)C)O[C@@H]2C	4.7	6.1	1.7	12.0	0.4	/	/
O=C1CCC[C@H]2C[C@H](NCc3ccc(F)cc3)CC[C@]23CCCN13	-2.9	-4.2	-1.0	-7.7	/	/	/
O=c1[nH]c2cc3c(cc2cc1CN(Cc1nnnn1CC1CCCO1)C1CCCC1)OCO3 (stereo not drawn)	-31.6	-13.3	-25.0	-19.0	1.1	/	/
N/C(=N\S(=O)(=O)c1cc(C(F)(F)F)cc(C(F)(F)F)c1)c1ccncc1	-8.1	-2.6	-5.3	-7.8	-0.2	/	/
COC(=O)C1=CN(C)C=C(C(=O)OC)C1c1ccccc1Cl	i	-415.0	-470.9	i	23.9*	76.1*	77.0*
Nc1[nH]c2cc(Cl)ccc2c1C(=O)N1CCOCC1	-6.7	0.6	-5.0	-7.4	0.9	/	/
O=C(NCc1cccnc1)c1cccn2c(=O)c3sccc3nc12	i	-75.8	i	-271.2	19.1*	67.2*	73.7*
COCCNC(=O)/C(C#N)=C/c1c(N2CCN(c3ccc(OC)cc3)CC2)nc2c(C)cccn2c1=O	-215.5	-466.7	-161.4	i	14.9*	13.7*	10.7*	K7 EDANS ctr=>69.5
Cc1ncc(CO)c(/C=N/NC(=O)c2ccccc2Br)c1O	i	-282.2	i	i	28.0*	-88.2	-76.4
COc1ccc(C(O)c2nc(-c3cccc(O)c3)cs2)cc1 (stereo not drawn)	0.7	-0.1	0.9	-9.3	-0.6	/	/
CNc1cncc(-c2cccc(OC)c2F)n1	i	i	i	i	36.5*	35.0*	52.7*
COc1ccccc1N/N=C/c1c(CO)cnc(C)c1O	-126.3	-155.0	-82.5	-475.3	20.6*	34.4*	39.0*
Cc1nn(-c2ccccc2)c2c1C(O)CC(C)(C)C2 (stereo not drawn)	-1.8	-4.7	-0.3	-5.5	-0.4	/	/
Cn1c(=O)c2[nH]c(-c3ccccc3Cl)c(O)c2n(C)c1=O	-45.7	0.3	-36.4	-1.9	57.9*	71.3*	76.7*
Cc1c(C)c2c(OCC(=O)N[C@@H](C)C(=O)O)cc3c(c2oc1=O)CCC(C)(C)O3	i	i	i	i	30.7*	72.0*	68.6*
COc1cc(OC)cc(C(=O)NC2CCCN(Cc3ccc(Cl)cc3)C2)c1 (stereo not drawn)	-1.5	4.2	-0.2	1.8	0.4	/	/
COc1ccc2c(c1)c1ncn(CCN3CCNCC3)c(=O)c1n2C	-275.9	-438.3	-187.9	i	25.2*	17.8*	16.9*
COc1ccc(CNC(=O)CN(C(=O)CCC(=O)Nc2ccccn2)c2ccc(C)cc2)cc1	-1.1	4.0	3.3	4.8	0.1	/	/
CC(C)(C)NC(=O)C(c1cc2ccccc2o1)n1c(-c2ccc(-c3ccccc3)cc2)nc2ccccc21 (stereo not drawn)	-35.5	-48.0	-20.0	-265.0	25.2*	-73.1	-39.3

Assay outcomes as filed in PubChem.
